Compounds with a hit are over-represented: about 19% of the library has one in this group of screens.
Cycloheximide cs: affects cycloheximide protein synthesis inhibition readout, counter-screen; cell reporter, cycloheximide protein synthesis inhibition counterscreen; max response, %; hit rate 12% among 300,000; AID 2314; in the data active = max response mostly above about 13%, no sharp cut-off; inactive = mostly below about 14%; note: read at 38.3 µM for the half of the compounds with a filed dose; 0% is about no effect
Pf growth 96h: inhibits malaria parasite growth, 96 h | P. falciparum luciferase reporter growth, 96 h | Potency, µM (series often up to 28.7 µM), for inactives: top-dose activity change, negative = inhibition, most hits filed as inhibitors | hit rate 6.9% among 320,000 | AID 504834; note: potency is the fitted concentration of half-maximal effect; % is set by controls: 0 for no effect and ±100 for the full control effect
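Readout is luminescence from an integrated firefly luciferase in P. falciparum. Red cells, 2% hematocrit and 0.05% parasitemia final, were cultured with compound through two parasite generations (96 hours) at 37 C, 5% CO2.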
AMA1 RON2 block: AMA1-RON2 (P. falciparum) interaction inhibition; AlphaScreen AMA1-biotinylated RON2 peptide binding; Potency, µM (top dose mostly 58.2 µM), for the others: at the highest dose activity change, negative = inhibition, actives largely listed as inhibitors; hit rate 0.2% among 360,000; AID 720542;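 note: potency is the fitted concentration of half-maximal effect; 0% = vehicle wells and -100% = peptide control; nearly all actives have a fitted effect of over 45% in size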
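AMA1 (3D7) with his tag at 25 nM final met compounds first, then biotinylated RON2 peptide at 25 nM; detection used donor plus acceptor beads, 10 µg/mL apiece, read by AlphaScreen after 30 min at room temperature.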
Pf growth 48h: P. falciparum growth inhibition at 48 hours (one generation). P. falciparum luciferase growth in erythrocytes, 48 h. Potency, µM (doses to about 28.7 µM), for inactives: top-dose activity change, negative = inhibition, most hits filed as inhibitors. hit rate 5.9% among 310,000. AID 504832; note: potency is the fitted concentration of half-maximal effect; % is set by controls: 0 for no effect and ±100 for the full control effect
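Luciferase-expressing parasites in RBCs, 2% Hct / 0.1% parasitemia final; RPMI 1640 + 0.5% Albumax; 37 C, 5% CO2, one generation; luminescence read-out, lower signal = inhibition.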
Shiga inhibitor: blocks Shiga toxin action in Vero cells. inhibition, % at 38.7 µM. AID 2315. hit rate 9.2% among 290,000. Vero cells, Shiga toxin protein synthesis inhibition reporter; in the data active = inhibition mostly above about 28%, no sharp cut-off; inactive = mostly below about 43%; note: 0% is about no effect
SARS PLP yeast: inhibitors of SARS-CoV papain-like protease in yeast. S. cerevisiae expressing SARS-CoV PLpro, growth rescue. Potency, µM (series often up to 32.9 µM), inactives show at the highest dose activity, positive = growth rescue, actives largely listed as activators. hit rate 0.19% among 330,000. AID 485353; calls by dose curve; note: potency is the fitted concentration of half-maximal effect; 0% is about no effect; nearly all actives have a fitted effect of over 55% in size
Numbers without * were called inactive; i = inactive; ? = inconclusive; · = no result shown; [ ] = dose if it differs, or a comment. Unless noted, calls come from the whole dose curve; as a rule, active = well fitted curve in the direction sought with a large enough effect; inconclusive = small, poorly fitted or top-dose-only effect, or another doubt; inactive = no such curve, though single readings can be large; an effect the other way counts as inactive or inconclusive.

SMILES	Cycloheximide cs	Pf growth 96h	AMA1 RON2 block	Pf growth 48h	Shiga inhibitor	SARS PLP yeast
CCCC1=Nc2cc(C(=O)N3CCC(C(N)=O)CC3)ccc2Sc2ccccc21	-4.3	?	5.9%	?	17.2	-2.3%
O=S(=O)([N-]c1nc2ccccc2nc1-[n+]1ccc(CCCc2ccccc2)cc1)c1cccs1	4.8	5.22µM*	-5.7%	7.38µM*	7.5	0.3%
O=C(NC1CCCCC1)C(c1ccc2ncccc2c1)N(Cc1ccc2c(c1)OCO2)C(=O)c1cccs1 (stereo not drawn)	-0.4	5.86µM*	-16.6%	?	-1.1	-0.8%
Cc1cnc(NC(=O)COc2ccc3c(c2)CCC3)s1	59.7*	?	16.1%	241.2%	61.1*	1.5%
COc1ccc(NC(=O)C2C3C=CC(O3)C2C(=O)NCc2cccnc2)cc1 (stereo not drawn)	-2.9	10.4µM*	16.4%	25.3%	-13.4	-11.1%
COC(=O)C1=C[C@@H](C(=O)OC)C2C3=C(C(=O)[C@@]2(C)NC(=O)c2ccccc2)[C@H](C)n2c(=O)n(C)c(=O)n2[C@@H]3C1 (stereo partly drawn)	-3.5	·	·	·	3.3	·
Cn1c(=O)c2cc(NC(=O)CCc3ccc4c(c3)OCO4)ccc2n1Cc1ccc(F)cc1	·	·	-4.2%	·	·	·
O=C(Nc1ccccc1C(F)(F)F)c1ccccn1	31.6*	-9.2%	69.1%	8.4%	39.8	1.3%
O=c1c(Br)c(N2CCOCC2)cnn1-c1ccccc1	18.0*	3.8%	2.9%	259.9%	91.9*	-3.9%
CCCCNc1nc(-c2ccccc2)nc(-n2ccnc2)n1	-5.5	0.0%	-9.4%	·	-6.7	4.3%
COc1ccc(-c2nc(C(=O)N3CCN(C)CC3)sc2-c2ccc(OC)cc2)cc1	-10.3	·	·	·	-2.9	·
C=CCSc1nc(N)c2c(C)c(C)sc2n1	10.7*	-3.4%	0.8%	30.9%	28.9	4.3%
COc1ccc(CN2CCC(C(N)=O)CC2)cc1OCc1ccccc1	-2.1	?	?	35.0%	-4.4	11.1%
O=C(NCC(c1ccco1)N1CCCC1)c1cccc(NS(=O)(=O)c2ccccc2)c1 (stereo not drawn)	·	?	12.4%	10.4µM*	·	·
CCOC(=O)c1c(C)[nH]c(C(=O)OCc2ccccc2)c1C	87.2*	-61.2%	-5.1%	160.6%	59.5*	-1.9%
COc1ccc(-[n+]2c(C)cc(/C=C3\Sc4ccccc4N3C)cc2C)cc1	33.3	?	-4.8%	0.738µM*	61.9*	-4.4%
O=C(NCc1ccccc1)c1noc2c1CCCC2	44.5*	6.1%	-0.9%	44.3%	34.1	-8.9%
Cc1ccc(S(=O)(=O)N2C[C@H]3C(=O)C[C@@H](c4ccccc4)N(S(C)(=O)=O)[C@H]3C[C@H]2c2ccccc2)cc1	·	·	-4.9%	·	·	·
CCOc1ccc(C(c2c(NC(=O)c3ccco3)sc(C)c2C)N2CCOCC2)cc1 (stereo not drawn)	·	13.1µM*	8.7%	5.22µM*	·	-8.6%
O=[N+]([O-])c1ccc2oc(-c3ccccc3)nc2c1	35.3*	0.8%	-7.3%	237.4%	69.1*	-0.2%
Cc1cccc(C)c1NC(=O)C(c1ccccc1F)n1c(=O)c(-c2ccccc2)nc2ccccc21 (stereo not drawn)	·	·	12.4%	·	·	·
Nc1c(S(=O)(=O)c2ccccc2)csc1C(=O)O	-4.4	-11.7%	-7.8%	?	-13.1	1.4%
CCOC(=O)Cc1csc(NC(=O)Nc2cccs2)n1	37.3*	86.1%	2.6%	18.9%	48.4*	1.6%
Cc1ncsc1CCC(=O)N1CCCC(C(=O)c2ccc3c(c2)OCO3)C1 (stereo not drawn)	22.7*	23.9%	6.3%	-3.9%	33.5	-0.7%
CCC(=O)Nc1ccc(NC(=O)CSc2nnnn2-c2ccc3c(c2)OCCO3)cc1	-2.4	28.0%	0.3%	10.9%	2.0	-0.3%
SMILES	Cycloheximide cs	Pf growth 96h	AMA1 RON2 block	Pf growth 48h	Shiga inhibitor	SARS PLP yeast
Cc1ccc(NC(=O)C2CCN(S(=O)(=O)c3ccc(F)cc3)CC2)cc1	-0.9	·	1.3%	-29.5%	-9.9	9.7%
CCOc1ccc(N(CC(=O)NC2CCCC2)C(=O)CSc2nnc(COc3ccccc3)o2)cc1	1.9	7.38µM*	-5.0%	·	10.5	-8.6%
COc1cc(/C=C/C(=O)OCC(=O)NCc2ccco2)ccc1O	·	5.2%	-5.9%	?	·	5.6%
COc1cc(NC(=O)C2CC(c3cccc(OC)c3OC)=NO2)cc(OC)c1OC (stereo not drawn)	-0.9	-16.7%	-4.6%	0.0%	-5.5	0.0%
O=C(NCCOc1ccccc1)c1cncc(Br)c1	44.9*	120.7%	13.4%	·	78.4*	-5.1%
Cc1ccc2nc(SCCC(=O)O)cc(C)c2c1	0.7	·	-7.4%	-23.3%	-16.3	-5.9%
O=C(NCc1ccccc1)/C(=C\c1cccc([N+](=O)[O-])c1)NC(=O)c1ccco1	·	·	16.4%	·	·	·
COc1cc2c(cc1OC)CN(C(=O)c1cccc([N+](=O)[O-])c1)CC2	-1.4	19.2%	-3.1%	13.3%	-1.2	-0.2%
O=C(CN(C(=O)CSc1nnc(COc2ccccc2)o1)c1ccc(F)cc1)NC1CCCC1	0.2	6.8%	1.1%	8.7%	-8.1	-3.5%
COc1ccccc1CN(C)C(=O)COC(=O)c1ccc(Cl)nc1	·	·	-1.5%	·	·	-4.5%
O=C(COC(=O)c1cccnc1Cl)c1ccc(F)cc1	22.0*	21.5%	6.8%	9.7%	96.6*	-0.2%
CCOC(=O)N1CCN(C(=O)CCCOc2ccccc2)CC1	28.8*	·	8.0%	161.7%	112.9*	0.4%
Cc1cc(N=NC(=O)c2ccccc2O)c2ccccc2c1O	40.0*	?	-14.3%	55.1%	125.8*	-8.3%
CCOC(=O)CNC(=O)CSc1ncnc2c1cnn2-c1ccc(OC)cc1	28.8*	·	6.4%	?	15.9	7.9%
NNC(=O)C=C1CCN(c2ncc(C(F)(F)F)cc2Cl)CC1	18.3*	21.0%	-0.6%	31.9%	6.6	4.7%
Cc1sc(NC(=O)CSc2ncn(-c3ccccc3)n2)nc1-c1ccccc1	-1.7	?	17.1%	?	3.9	2.4%
Cc1ccccc1CNC(=O)c1csc([C@H]2C[C@H](O)[C@@H](CO)O2)n1	·	·	-1.3%	·	·	·
COCCCNC(=O)c1ccc2c(=O)n(Cc3ccc(Cl)cc3)c(=S)[nH]c2c1	1.2	35.0%	97.4%	-29.6%	-8.0	-1.9%
CCn1cc(CN2CCC(Oc3ccc(C(=O)N4CCCCC4)cc3)CC2)cn1	-3.8	?	-18.2%	28.0%	17.5	1.3%
O=c1c(C=Nc2ccc(Cl)cc2)c[nH]n1-c1cccc(Cl)n1	28.0	10.3%	0.3%	46.3%	37.6	2.4%
CCC(=O)NC(C)c1cc(Cl)c2cccnc2c1O (stereo not drawn)	·	?	·	?	·	-2.6%
CC(C)C[C@H](NC(=O)c1nc[nH]c1C(=O)N1CCc2ccccc2C1)C(=O)OC(C)(C)C	-4.9	-17.2%	114.4%	?	-3.6	-0.5%
CCOC(=O)c1[nH]c(C)c(C(=O)NCCc2ccc(OC)cc2)c1C	-2.6	4.65µM*	-7.9%	?	-3.3	-3.5%
COc1ccc2c(c1OC)C(=O)N1c3ccccc3SC21 (stereo not drawn)	35.3*	121.3%	3.7%	226.2%	54.2*	3.4%

Screening data: PubChem, National Center for Advancing Translational Sciences (NCATS)
